# Assay results taken from PubChem BioAssay (NCI).
# The panel holds about 83,000 compounds, 20% with a hit somewhere; the sample as a whole holds those more often.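 A percent growth of 40 corresponds to 60% growth inhibition; 0 means no net growth; -100 means all cells died. Active threshold: below 10.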 A number with no mark means an inactive call. Activity calls are given as the source filed them.
# System: CCRF-CEM leukemia
# Assay: NCI-60 one-dose screen, 48 h (100 = growth as untreated, 0 = no growth, -100 = all killed)
# Conditions: 10 µM unless noted
# Protocol: Growth inhibition of the CCRF-CEM human tumor cell line is measured as a screen for anti-cancer activity. Cells are grown in 96 well plates and exposed to the test compound for 48 hours. Compounds are tested at a single concentration, which is 10^-5 M for most compounds. The reported endpoint is percent growth (GI% or GIPRCNT), where numbers from 0 - 100% represent growth inhibition, and numbers from -100% - 0 represent cell death. For example, a value of 40 represents 60% growth inhibition. A value of 0 means no net growth occurred over the course of the experiment. A value of -40 indicates 40% of cells at the beginning of the experiment died by the end of the experiment. A value of -100 means all cells are dead at the end of the experiment.
# NCI-60 Human Tumor Cell Lines Screen was performed using the standard one-dose NCI protocol, which is described in more detail at https://dtp.cancer.gov/discovery_development/nci-60/default.htm.
# Compounds with GIPRCNT values below 10 were considered active. Activity score was based on GIPRCNT using the following formula: […]
# Score is 0 for GIPRCNT values of 100 or above, 50 for GIPRCNT values of 0, and 100 for GIPRCNT values of -100.
row,Structure (SMILES),growth
1,COc1ccc(-c2cn(-c3cccc(C(=O)/C=C/c4cc(OC)c(OC)c(OC)c4)c3)c(=O)[nH]2)cc1OC,34.3%
2,COc1ccc(/C(C#N)=C/c2cc(OC)c(OC)c(OC)c2)cc1,26.8%
3,Cc1cc(N/N=C/c2nc(-c3ccccc3)oc2C)c2cc(Br)ccc2n1,27.7%
4,COc1ccc2c(c1)[nH]c(=O)c1c3cc(C)c(C)cc3cn21,-68.1% (active)
5,O=C(Nc1ccc(Cl)c(Cl)c1)NS(=O)(=O)c1cnccc1Oc1ccc(F)cc1,2.81% (active)
6,NC(=N\N=C/c1ccc(O)cc1)/C(N)=N\N=C/c1ccc(O)cc1,10.8%
7,Cc1ccc(S(=O)(=O)NCCNc2cc(-c3cn(C(C)(C)C)nc3-c3cccc(O)c3)ccn2)cc1,60.7%
8,Cn1c2ccc(Br)cc2c2c3c(c4c5ccccc5[nH]c4c21)C(=O)N(O)C3=O,-16% (active)
9,CCOC(=O)c1c(NS(=O)(=O)c2ccc(C)cc2)sc2c1CCC1(C2)OCCO1,96.2%
10,Cc1cc(N)n(S(=O)(=O)c2oc(-c3ccccc3)nc2C#N)n1,7.83% (active)
11,O=C1C2(c3ccccc3)C(c3ccccc3)=C(c3ccccc3)C1(c1ccccc1)C1CC=CC12 (stereo not given),84.2%
12,COc1cc2c(cc1OCCCCCn1c3ccccc3c3ccccc31)N=C[C@@H]1CCCN1C2=O,-0.543% (active)
13,Cc1ccc(S(=O)(=O)c2nc(-c3ccccc3)oc2S(C)(=O)=O)cc1,0.985% (active)
14,Nc1nc(=O)c2ccccc2s1,92.2%
15,COc1ccc(-c2nc(/C=N/Nc3cc(C)nc4ccc(Br)cc34)c(C)o2)cc1,-50.4% (active)
16,c1cc(C2=N[C@@H]3c4ccccc4C[C@@H]3O2)nc(C2=N[C@@H]3c4ccccc4C[C@@H]3O2)c1,102%
17,Oc1ccccc1/C=N/NC(=S)NC1CC2C=CC1C2 (stereo not given),49.5%
18,CCN(CC)CCCC(C)Nc1c2ccc(Cl)cc2nc2cc(OC)c(OC)cc12 (stereo not given),15.5%
19,CCCCCCCCN(CCCCCCCC)CCCCCCNc1cc(OC)cc2cccnc12,-59% (active)
20,CC1=NC2=CC=CC3=NC(C(Cl)(Cl)Cl)=NC(=N1)N23,70.1%

row,Structure (SMILES),growth
1,NC1=NN(O)C2=CC([N+](=O)[O-])C=CC2=N1 (stereo not given),104%
2,CCN(CC)c1ccc(N=O)cc1,21.4%
3,COc1cc(-c2nc(N=Nc3c(O)[nH]c4ccc(Br)cc34)[nH]c(=O)c2C#N)cc(OC)c1OC,94.5%
4,CCO/C=N/C1=C(C#N)C(c2ccc(Cl)cc2)c2c(c3ccccc3n(C)c2=O)O1 (stereo not given),66.9%
5,O=S1(=O)CCC(N(/N=C/c2ccco2)c2ccccc2)C1 (stereo not given),94%
6,COc1ccc(/C=C2\Oc3cc(OCCCN4CCCC4)ccc3C2=O)c(OC)c1,11.9%
7,N/C(=N\S(=O)(=O)c1ccccc1)Nc1nc2ccccc2s1,109%
8,O=[N+]([O-])c1cccc(-c2nc3sccn3c2-c2ccnc(NCCCNS(=O)(=O)c3ccc(Cl)cc3)n2)c1,16.7%
9,Cc1cc(C2(c3cc(C)c(O)cc3C)OS(=O)(=O)c3ccccc32)c(C)cc1O,93.7%
10,N#C/C(=C1C=C/C(=N/O)C(Cl)=C/1)c1ccc(Cl)cc1,7.1% (active)
11,C/C(=N/NC(=S)Nc1ccccc1)c1nc2ccc(Cl)cc2[nH]1,1.46% (active)
12,CC12CCC3C4(C)COC(c5ccco5)OC4CCC3(C)C1CC(C1=CCOC1=O)O2 (stereo not given),101%
13,CCN(CC)CCC(CNc1ccnc2cc(Cl)ccc12)c1ccccc1 (stereo not given),58.6%
14,COc1cc(NCCCCCN)c2ncccc2c1,-24% (active)
15,CC(C)(C)n1cc(-c2ccnc(NCCCNS(=O)(=O)c3cccc(F)c3)c2)c(-c2cccc(O)c2)n1,39.6%
16,O=[N+]([O-])c1cccc(-c2nc3sccn3c2-c2ccnc(NCCCNS(=O)(=O)c3ccc(C(F)(F)F)cc3)n2)c1,14.5%
17,CC1(c2ccc(Cl)cc2)OC(=O)CC(=O)O1,100%
18,CCCCNC(=O)Oc1ccc(/C(=C(\C)c2ccccc2)c2ccc(OCCN(CC)CC)cc2)cc1,60.1%
19,O=c1ccn(C2CC(O)C(O)C(CO)O2)c(=O)[nH]1 (stereo not given),7.45% (active)
20,Clc1cc2c(nn1)Nc1ccccc1S2,93.7%
